In the library only some 7.3% were active in any assay of this set; here they are far more common.
HCV inh: qHTS Assay for Inhibitors of Hepatitis C Virus (HCV). Potency, µM (highest dose often 41.8 µM), hits mostly inhibitors. Huh7.5.1 HCVcc-Cre infection, luciferase reporter, 44 h. 3.4% of 340,000 active
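Compounds are dispensed onto cells plated 4 h earlier at 1,000 per well, with HCVcc-Cre virus (about 0.5 moi) added next. Following 44 h of culture, luminescent signal is measured for 15 sec after 15 min with substrate at room temperature.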
FMDV antiviral: High Throughput Screening for Foot and Mouth Disease Virus Antivirals; FMDV antiviral cell-based qHTS; Potency, µM (top dose mostly 57.9 µM), usual class: inhibitors; 1.2% of 410,000 active; AID 1159524, 2015; calls by dose curve; tested in HEK293T cells; also: read-out not given here; nearly all actives have a fitted effect of over 45% in size
AmpC inh no detg: qHTS Inhibitors of AmpC Beta-Lactamase (assay without detergent); P00811; AmpC nitrocefin hydrolysis, absorbance 480 nm, 0.0001% Triton; Potency, µM (series often up to 57.1 µM), hits mostly inhibitors; 0.52% of 330,000 active; also: nearly all actives have a fitted effect of over 20% in size
Target sequence (P00811 whole entry, looked up): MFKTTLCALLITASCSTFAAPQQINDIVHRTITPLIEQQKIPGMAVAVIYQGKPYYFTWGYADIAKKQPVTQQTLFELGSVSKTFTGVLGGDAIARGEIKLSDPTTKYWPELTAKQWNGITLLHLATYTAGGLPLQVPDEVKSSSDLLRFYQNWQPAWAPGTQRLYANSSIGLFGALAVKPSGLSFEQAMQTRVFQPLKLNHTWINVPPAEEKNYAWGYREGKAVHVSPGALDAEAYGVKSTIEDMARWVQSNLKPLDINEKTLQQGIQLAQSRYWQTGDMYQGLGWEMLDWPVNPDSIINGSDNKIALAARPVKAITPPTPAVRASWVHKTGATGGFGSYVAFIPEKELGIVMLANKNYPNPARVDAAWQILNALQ
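AmpC (5.3 nM in the dispensed reagent) in 20 mM phosphate pH 7.0 with 0.01% (detergent screen) or 0.0001% Triton X-100 was preincubated with compounds for 15 min at room temperature. Nitrocefin was then added from an 800 uM solution, and hydrolysis was followed at 480 nm.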
HCMV antiviral: qHTS Assay for inhibitors of the human cytomegalovirus (HCMV); AID 1259415, 2018; activity change, negative = inhibition, % at 57.5 µM; 4.5% of 410,000 active; HFF cells, HCMV-luciferase reporter, 72 h; active compounds read low; in the data active = activity change below about -60%; inconclusive = no clear call, values can overlap the other calls; inactive = above about -39%
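Inhibition of viral replication was scored as loss of reporter luminescence in HFFs infected with HCMV-luciferase (MOI 1 PFU/cell) for 72 h; compounds tested at 2 doses, normalized to buffer and Salinomycin controls.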
AmpC detergent: qHTS Inhibitors of AmpC Beta-Lactamase (assay with detergent); 0.041% of 370,000 active; AID 485294, 2010; AmpC hydrolysis of nitrocefin, absorbance 480 nm, 0.01% Triton; Potency, µM (highest dose often 114 µM), actives largely listed as inhibitors; also: nearly all actives have a fitted effect of over 25% in size
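AmpC (5.3 nM in the dispensed reagent) in 20 mM phosphate pH 7.0 with 0.01% (detergent screen) or 0.0001% Triton X-100 was preincubated with compounds for 15 min at room temperature. Nitrocefin was then added from an 800 uM solution, and hydrolysis was followed at 480 nm.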
Large screens that a line does not name were inactive; ! = a repeat was not active. Unless noted, calls follow the shape of the dose curve; as a rule, active = well fitted curve in the direction sought with a large enough effect; inconclusive = small, poorly fitted or top-dose-only effect, or another doubt; inactive = no such curve, though single readings can be large; an effect the other way counts as inactive or inconclusive.

OCCCn1c(-c2ccccc2)csc1=Nc1ccccc1	HCV inh inconclusive, FMDV antiviral inconclusive
CN1OC[C@@H]2C(=O)N3CCc4c([nH]c5ccccc45)[C@@H]3C[C@@H]21	none (no result: HCV inh, AmpC inh no detg, AmpC detergent)
O=C(Nc1ccccc1Cl)c1cc(C2CCCN(C(=O)c3cccs3)C2)on1 (stereo unspecified)	none (no result: HCV inh, AmpC inh no detg, AmpC detergent)
Cc1cc(=O)oc2ccc(OCC(=O)N(Cc3ccc(F)cc3)Cc3ccco3)cc12	HCV inh 3.2µM, FMDV antiviral 20µM
O=C(C1CC1)N1CCC(c2nc(-c3ccc(S(=O)(=O)NCC4CCCO4)cc3)no2)CC1 (stereo unspecified)	HCV inh inconclusive, FMDV antiviral inconclusive, HCMV antiviral -96
C=CC[n+]1c(-c2ccc(OC)c(OC)c2)csc1NNC(=O)Nc1ccccc1	HCV inh 4µM, HCMV antiviral inconclusive (no result: FMDV antiviral)
Cc1cc(NC(=O)CS(=O)(=O)c2cn(Cc3cccc(F)c3)c3ccccc23)no1	HCV inh inconclusive, FMDV antiviral 40µM
Cc1ccc(-c2cn(S(=O)(=O)c3cccc4nsnc34)nc2N)cc1	HCV inh inconclusive, FMDV antiviral inconclusive (no result: AmpC inh no detg)
Oc1ccc(-c2csc(Nc3ncccn3)n2)cc1O	HCV inh 11µM
Cc1cccc(NC2=Nc3ccccc3N3C2=Nc2c(c(C)nn2-c2ccccc2)C3c2ccc(O)c(O)c2)c1 (stereo unspecified)	HCV inh inconclusive, HCMV antiviral -97, AmpC detergent inconclusive
CCc1ccc(NC(=O)c2nc(S(=O)(=O)Cc3ccccc3)ncc2Cl)cc1	HCMV antiviral -100 (no result: HCV inh, FMDV antiviral)
Cc1nonc1NC(=O)CSc1nc(C2CCCCC2)nc2ccccc12	HCV inh inconclusive, FMDV antiviral inconclusive, HCMV antiviral -88
Cc1c(CC(=O)NCCc2ccccc2F)c(=O)oc2c(C)c3occ(C(C)(C)C)c3cc12	HCMV antiviral -78 (no result: HCV inh, AmpC inh no detg)
O=C(NC1CCCCC1)N1CCN(CCc2ccccc2)CC1	none
COc1ccc2nc(SCC(=O)c3c(C)[nH]c4ccccc34)nc(C)c2c1	none (no result: HCV inh, AmpC inh no detg)
COC(=O)[C@H](Cc1ccccc1)N1C/C=C\COc2c(Cl)cc(Cl)cc2S1(=O)=O	HCV inh inconclusive (no result: AmpC detergent)
Cc1ccc2nc(-c3ccc(O)cc3)oc2c1	FMDV antiviral 13µM
COc1ccc(-c2cn(Cc3cccc(OC)c3)nn2)cc1	HCV inh inconclusive, AmpC detergent inconclusive
C[C@H]1CN([C@@H](C)CO)S(=O)(=O)c2ccc(C#Cc3ccccn3)cc2O[C@@H]1CN(C)C(=O)C1CC1	none (no result: HCV inh, AmpC inh no detg, AmpC detergent)
C=CCn1c(=O)c(C(=O)NCCc2ccccc2)c(O)c2ccccc21	HCV inh inconclusive, HCMV antiviral inconclusive (no result: FMDV antiviral)
CCOC(=O)N1CCN(C(=O)c2ccc3c(=O)n(-c4ccccc4F)c(=S)[nH]c3c2)CC1	none
Cc1ccc(C(=O)NCC(=O)NC2CCCCCC2)cc1	HCMV antiviral -97
FC(F)Oc1ccc(-c2csc(=Nc3cccnc3)n2CC2CCCO2)cc1 (stereo unspecified)	HCV inh 11µM, FMDV antiviral 8.9µM, HCMV antiviral -76
COc1cccc(C(=O)Nc2ccc(S(=O)(=O)NCc3ccco3)cc2)c1	HCV inh 25.1µM, AmpC detergent inconclusive
CCNC(=O)c1cc(NC(=O)COC)cc2nc(-c3ccncc3)n(C)c12	none (no result: HCV inh, AmpC inh no detg, HCMV antiviral, AmpC detergent)
CCC(CC)c1nn2c(N)c(/C=C3\C(C)=Nc4ccccc43)c(=O)nc2s1	AmpC inh no detg 7.94µM
CC1CCC(NC(=O)COC(=O)C2=NN(c3ccccc3)C(=O)CC2)CC1 (stereo unspecified)	none
O=C(c1ccc(N2CCCC2)c([N+](=O)[O-])c1)N1CCN(S(=O)(=O)c2ccccc2)CC1	HCV inh 14µM, FMDV antiviral inconclusive
Cc1ccccc1C1=CC(=O)CC(C)(C)C1=O	none (no result: HCV inh, FMDV antiviral, AmpC inh no detg, AmpC detergent)
Cc1nc(N)sc1-c1csc(Nc2ccccn2)n1	none
Cn1c(-c2cccc([N+](=O)[O-])c2)[n+](C)c2ccccc21	none
CCCc1cc(=O)[nH]c2nnc(SCC(=O)N3CC(C)OC(C)C3)n12 (stereo unspecified)	AmpC inh no detg inconclusive, AmpC detergent inconclusive
C1=C(c2ccccc2)CCNC1	none
COc1cc(OC)c(OC)cc1/C=C1\CC(C)C/C(=C\c2cc(OC)c(OC)cc2OC)C1=O (stereo unspecified)	HCV inh inconclusive, FMDV antiviral 12.6µM, HCMV antiviral -99.0
COC(=O)c1cc(NC(=O)c2cccc(C(F)(F)F)c2)c(=O)oc1C/C=N/OCc1cccc(Cl)c1Cl	AmpC inh no detg 7.9µM
CCOC(=O)N1CCN(C(=O)CSc2nnc(-c3cc(OC)ccc3OC)o2)CC1	HCV inh 10µM!, FMDV antiviral inconclusive
CCOc1ccc(CCN2C(=S)N([C@@H](Cc3ccc(O)cc3)CN3CCC[C@@H]3CN3C(=S)NC[C@@H]3Cc3ccccc3)C[C@@H]2Cc2ccc(O)cc2)cc1	none (no result: HCV inh, AmpC inh no detg, AmpC detergent)
Cc1cc(-c2ccccc2)nc(N2CCC(C(=O)NCc3ccccc3Cl)CC2)n1	none (no result: FMDV antiviral, HCMV antiviral)
CCCC(=O)N(c1ccc2oc(=O)sc2c1)S(=O)(=O)c1ccccc1	AmpC inh no detg 10µM, AmpC detergent inconclusive
O=C(Nc1ccc(-c2csc(Nc3ccccc3)n2)cc1)c1ccccc1	HCV inh inconclusive, HCMV antiviral -63.1, AmpC detergent inconclusive
C=CCn1c(=O)c(C(=O)NCc2ccc(Cl)cc2)c(O)c2ccccc21	HCMV antiviral -66, AmpC detergent inconclusive
CC(NC(=O)Cn1c(NCCO)nc2ccccc21)C1CC2CCC1C2 (stereo unspecified)	none
Oc1cccc(-c2nc3c4c(ncn3n2)-c2ccccc2CC42CCCC2)c1	FMDV antiviral inconclusive, HCMV antiviral -93 (no result: HCV inh)
COc1ccc(CN2C(=O)c3cccnc3C2=O)cc1S(=O)(=O)N(C)c1cccc(C)c1	none
O=C(NCC(c1cccs1)N1CCOCC1)c1cc([N+](=O)[O-])ccc1Cl (stereo unspecified)	none
Clc1ccc(-n2ncc3c(NCCCn4ccnc4)ncnc32)cc1	HCV inh 11µM
COc1ccc(Cl)cc1NC(=O)c1cc2nc(-c3ccc(C)cc3)cc(C(F)(F)F)n2n1	none (no result: HCV inh, AmpC inh no detg)
Cc1ccc(C(=O)Nc2cccc(-c3nc(CNC(=O)c4ccc5ccccc5n4)c(C)o3)c2)s1	none (no result: HCV inh, AmpC inh no detg, HCMV antiviral, AmpC detergent)
COc1ccccc1-c1cc2c(Nc3ccc(NC(C)=O)cc3)nccc2[nH]1	none (no result: HCV inh, FMDV antiviral, AmpC inh no detg, AmpC detergent)

Source: PubChem BioAssay (National Center for Advancing Translational Sciences (NCATS))
